Measurements from PubChem BioAssay AID623868 (Vanderbilt High Throughput Screening Facility, 2012).
Hit rate of the full screen: of about 2,100 compounds, about 760 (36%) were called active.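 How the source made its calls: active means thallium-flux fluorescence traces judged by eye to show enhanced or reduced glutamate response, manual score 1 or -1, so both directions (some results past the limit were not filed as active); inactive means the rest, including fluorescent or raised-baseline compounds.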 Only a sample is shown.

experiment: thallium influx changes without GIRK channels – cell-based, HEK-293 rmGlu8, no GIRK, thallium flux, counter-screen for GIRK activator project, confirmation (AID 623868); conditions: thallium flux fluorescence, at 10 µM, actives lie on both sides, codes: 1 enhancer, -1 blocker, 0 none, thallium stimulus containing EC20 glutamate;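 further: extra codes mark interference with 3 for fluorescent and 4 for baseline rise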

Structure (SMILES)	manual score
O=C(O)c1cccc(Nc2nc(N3CCOCC3)nc(N3CCOCC3)n2)c1	-1 (active)
CC(C)c1nc(N2CCN(C(=O)c3ccccc3)CC2)c(C#N)c2c1COC(C)(C)C2	0 (inactive)
C=CCNC(=O)C1CC(=O)N(c2ccc(OCC(=O)Nc3ccccc3)cc2)C1 (centres undefined)	0 (inactive)
CCCCCC/C(C)=C1/SC(=S)NC1=O	1 (active)
Cc1ccccc1-n1c(SCc2ccccn2)nc2n[nH]c(C)c2c1=N	0 (inactive)
CC1(C)NC(=O)NC2(C)NC(=O)NC(C)(C)C12 (centres undefined)	0 (inactive)
COc1cccc(NC(=O)Cn2nnc(C(=O)Nc3ccccc3)c2N)c1	0 (inactive)
COc1ccc2nc(N3C(=O)/C(=C/c4ccccc4)NC3=S)sc2c1	1 (active)
CC(/C=C\c1cccnc1)=C/C(=O)O	0 (inactive)
Cc1sc2nc(C(C)C)nc(SCC(=O)N3c4ccccc4CC3C)c2c1C (centres undefined)	1 (active)
Cc1ccc(N2C=Nc3ccc(C)c4nc(C)cc2c34)cc1	-1 (active)
O=C(NC(=S)N1CCc2ccccc21)c1ccccc1	1 (active)
CSc1nc2ccccc2cc1/C=C(\C#N)c1cccc(C)c1	0 (inactive)
NS(=O)(=O)c1ccc(NC(=O)C2COc3ccccc3O2)cc1 (centres undefined)	0 (inactive)
CCCCn1c(SC(C)C(N)=O)nc2cc(C(=O)OC)ccc2c1=O (centres undefined)	1 (active)
CC(C)n1c(NCc2c[nH]c3ccccc23)nc2ccccc21	0 (inactive)
Cc1ccc(/C=N/n2c(COc3ccccc3)n[nH]c2=S)s1	1 (active)
Clc1ccc(Cl)c(OCc2cc(-c3ccccc3Cl)on2)c1	0 (inactive)
COc1ccccc1OCC(=O)Nc1sc2c(c1C(=O)NCC1CCCO1)CCC2 (centres undefined)	0 (inactive)
Cc1ccccc1-c1nc(CS(=O)(=O)CC(=O)NCCCN2CCCC2)c(C)o1	0 (inactive)
CCCCN(CCCC)c1nc2ccccc2nc1C(C#N)C(=O)NCCCOC (centres undefined)	3 (inactive)
O=C(NC(=S)N1CCN(Cc2ccc3c(c2)OCO3)CC1)c1cccc(Br)c1	1 (active)
S=c1[nH]nc(CSCc2ccc(Cl)cc2Cl)n1-c1ccccc1	0 (inactive)
COc1ccc(/C=C/C(=O)c2cc(Br)ccc(=O)c2O)cc1	1 (active)
CCCc1ccc(C(=O)N2CCN(c3ccccc3OCC)CC2)cc1	-1 (active)
Clc1ccccc1-c1nnc2sc(CCc3ccccc3)nn12	0 (inactive)

Structure (SMILES)	manual score
CN1CCN(C(=S)NC(=O)/C=C/c2cccc3ccccc23)CC1	0 (inactive)
O=C(Oc1c(Cl)cc(Cl)c2cccnc12)c1cccc([N+](=O)[O-])c1	1 (active)
Cc1cccc(C(=O)NNC(=O)C(=O)NC(C)(C)C)c1	1 (active)
Cc1cc(C(=O)N2CCN(CCc3ccccc3)CC2)no1	0 (inactive)
COC(=O)C(C)N(C(=O)c1cccc2ccccc12)c1c(C)cccc1C (centres undefined)	-1 (active)
CN(C)CCNC(=O)c1ccc2c(c1)N(Cc1ccc(F)cc1)CCS2	0 (inactive)
COc1ccc(CO/N=C/c2c(C)[nH]c(=O)[nH]c2=O)cc1	0 (inactive)
CCN(CC)c1nc(C)nc2c1cnn2CCc1ccccc1	0 (inactive)
CC(C)CN(C(=O)COC(=O)Cc1n[nH]c(=O)c2ccccc12)C1CCS(=O)(=O)C1 (centres undefined)	0 (inactive)
CC1CCN(c2ccccc2NC(=S)NC(=O)c2ccco2)CC1	1 (active)
O=c1c2c(nc3c(-c4ccccc4)c[nH]n13)CCCC2	1 (active)
Cc1cnc(NC(=O)CSc2nc3ccccc3c(=O)[nH]2)s1	0 (inactive)
CCCC1=C(C(=O)OCC)C(c2ccc(F)cc2)n2ncnc2N1 (centres undefined)	-0.5 (inactive)
Cc1cc(C)n(-c2nnc(C)n2/N=C/c2ccccc2OCc2ccccc2Cl)n1	-1 (active)
S=c1nc(-c2ccc(Br)cc2)oc2c1CCCC2	1 (active)
Oc1[nH]c2c(Cl)cc(Cl)cc2c1N=NC(=S)NCC1CCCO1 (centres undefined)	1 (active)
Cc1ccccc1Cn1cc(NC(=O)c2nc3ncccn3n2)cn1	0 (inactive)
CCOC(=O)/C(C#N)=C/C1=C(N2CCCC2)CC(C)(C)OC1	0 (inactive)
CCCCc1ccc(NC(=S)Nc2cccnc2)cc1	0 (inactive)
Oc1ccc2ccc3cccc[n+]3c2c1	3 (inactive)
COc1ccc(NC(=S)Nc2ccc(OCc3ccccc3)cc2)cc1OC	0 (inactive)
Fc1cccc2sc(Nc3nc4cc5c(cc4s3)OCO5)nc12	0 (inactive)
CC(/C=N/n1c(C2CCCCC2)n[nH]c1=S)=C\c1ccccc1	1 (active)
N#Cc1ccsc1NC(=O)CN1CCN(c2ccc(O)cc2)CC1	0 (inactive)
Cc1nc2ccc(NS(=O)(=O)c3ccc4c(c3)OCCO4)cc2s1	0 (inactive)
O=C1C2C3C=CC(C3)C2C(=O)N1/N=C/c1cn(Cc2ccccc2)c2ccccc12 (centres undefined)	0 (inactive)

Structure (SMILES)	manual score
CCCCc1cc(=O)oc2cc(C)cc(O)c12	-0.5 (inactive)
Cc1ccc(-c2nnn(CC(=O)N3CCCCC3)n2)c(-n2cnnn2)c1	0 (inactive)
CN(C)S(=O)(=O)c1cccc(NC(=O)Cc2ccc(Cl)cc2)c1	0 (inactive)
O=C(COc1c(Br)cc(Br)c2cccnc12)N1CCc2ccccc2C1	1 (active)
CCCc1cc(-c2n[nH]c(=S)n2Cc2ccccc2)cs1	1 (active)
COC(=O)c1ccc(N2C(=O)CC(Sc3n[nH]c(C)n3)C2=O)cc1 (centres undefined)	0 (inactive)
CCOc1ccc(-c2nc(-c3cccnc3)no2)cc1OCC	0 (inactive)
Clc1ccc(Cc2ccc(SCc3ccccc3)nn2)c(Cl)c1	0 (inactive)
Cn1c(=O)c2c(nc(-n3ccnc3)n2Cc2ccccc2)n(C)c1=O	0 (inactive)
NC(=O)c1ccc(Cc2ncc(C(F)(F)F)cc2Cl)s1	0 (inactive)
S=C(Nc1ccc(Oc2ccccc2)cc1)NC1CCCC1	0 (inactive)
CC(C)Cn1cnc2c(c(-c3ccccc3)c(-c3ccccc3)n2Cc2ccco2)c1=N	0 (inactive)
Clc1ccc2c(c1)C(N1CCNCC1)Cc1ccccc1S2 (centres undefined)	0 (inactive)
CC1CCN(C(=S)NC(=O)c2ccccc2)CC1	0.5 (inactive)
Cc1ccccc1OCC(=O)N/N=C/c1cccn1C	0 (inactive)
Cc1cc(NC(=O)COc2ccc(Cl)cc2Cl)n(-c2ccccc2)n1	0 (inactive)
O=C(CCn1c(=O)oc2ccccc21)N1CCN(c2ccccc2Cl)CC1	0 (inactive)
Cc1cccc(C(=O)N2CCC(Cc3ccccc3)CC2)c1[N+](=O)[O-]	0 (inactive)
O=C(Nc1nnc(-c2ccccc2Cl)o1)c1nc2ccccc2s1	1 (active)
COCCCN(C(=S)Nc1cccc(Cl)c1)C(C)c1ccncc1 (centres undefined)	0 (inactive)
COCC(=O)/C=C1\Sc2ccccc2N1C	0 (inactive)
CCn1c(-c2cc3c(C(F)(F)F)nn(C)c3s2)n[nH]c1=S	0 (inactive)
O=C(CN1C(=O)/C(=C/c2ccccc2F)Oc2ccccc21)N1CCN(c2ccccn2)CC1	0 (inactive)
CCCCCn1nc(-c2ccccc2)c2nc3ccccc3nc21	3 (inactive)
Cc1oc(-c2cccc(Cl)c2)nc1CN1CCCC(C(=O)NCc2ccco2)C1 (centres undefined)	-1 (active)
COc1cc(NC(=O)CSc2nccc(C)n2)c(C)cc1[N+](=O)[O-]	0 (inactive)

Structure (SMILES)	manual score
Cc1ccccc1C(=O)N/N=C/c1ccc([N+](=O)[O-])s1	0 (inactive)
C=CCn1c(=S)[nH]c2sc3c(c2c1=O)CCC3	1 (active)
CCOc1cc(C(=O)NCc2ccncc2)cc(OCC)c1OCC	0 (inactive)
COC(=O)c1cc(OC)c(OC)cc1NC(=O)Nc1ccc(OC)cc1OC	0 (inactive)
C=CCCCCCCCCc1nc(=S)[nH][nH]1	1 (active)
CCOC(=O)c1c(NS(=O)(=O)Cc2ccccc2)sc2c1CCCC2	1 (active)
CN1CC=C2C(C#N)=C(N)C(C#N)(C#N)[C@H](c3cccc(Cl)c3)C2C1 (some centres undefined)	3 (inactive)
CC1CN(C2CC(C)(C)NC(C)(C)C2)CCC1=O (centres undefined)	0 (inactive)
Cc1cc(C)n(CC(=O)O)n1	0 (inactive)
CCCn1c(SCc2nc3sc(C)c(C)c3c(=O)[nH]2)nc2ccccc2c1=O	1 (active)
C=CCn1c(N)c(C(=O)OC(C)(C)C)c2nc3ccccc3nc21	-1 (active)
CCOC(=O)C1=C(CC)Nc2ccccc2N=C1NC(=O)c1ccc(S(=O)(=O)N(C)C)cc1	-0.5 (inactive)
O=C(Nc1nc2ccc(Cl)cc2s1)c1ccc(Br)o1	0.5 (inactive)
Cc1ccccc1C(=O)NC(=S)NCCc1ccccc1	0 (inactive)
CN(C(=O)c1cccnc1)c1nnc(-c2cnccn2)s1	0 (inactive)
COc1ccc(-c2nnc(CSc3nc4ccccc4c(=O)n3C)o2)cc1OC	-1 (active)
O=c1c2ccccc2nc(SCc2cn3ccsc3n2)n1-c1ccc(F)cc1	-1 (active)
Cc1ccc(C(=O)NNc2nc3ccccc3nc2C(F)(F)F)cc1	1 (active)
O=c1c2ccccc2nc(-c2ccccc2)n1/N=C/c1ccc([N+](=O)[O-])cc1	0 (inactive)
CCC/C(=N/NC(=O)c1cccc(Cl)c1)c1ccccc1	1 (active)
CCSc1nnc(NC(=O)CC)s1	0 (inactive)
CCOC(=O)C1CCN(C(=O)NC23CC4CC(CC(C4)C2)C3)CC1	0 (inactive)
O=C(CSc1cccc2cccc(Cl)c12)NCc1cccs1	0 (inactive)
COC(=O)c1c(NS(=O)(=O)Cc2ccccc2)sc2c1CCCC2	1 (active)
C=C(C)C1CC=C(C)/C(=N/NC(=O)COc2ccc(C)cc2)C1 (centres undefined)	0 (inactive)
CCn1c(-c2cc3ccccc3cc2O)n[nH]c1=S	0 (inactive)
